# Reference: ChEMBL document CHEMBL3988442, “University of Dundee, Small-Polar-MMV Screening Library” (2021)
# The campaign covered roughly 69,000 compounds. About 1,000 (1.4%) showed an effect of 50% or more. Only a selection was taken, and strong results are over-represented in it overall.
# Test system: Leishmania donovani
# Assay: Leishmania intramacrophage assay
# Format: functional, organism-based
# Design: scale not given: in the data most compounds retested in dose-response had high values
structure (smiles),measurement,setting,value
CNc1cc(CNC(=O)c2ccccc2)nc(-c2ccncc2)n1,Percent Effect,"30 µM, 30.03 µM",35.29%
Cc1cc(C)cc(OCn2ccc(C(=O)O)n2)c1,Percent Effect,"30.3 µM, […]",36.81%
Cc1nc(COC(=O)c2cccc3c2OCCO3)cs1,Percent Effect,"30.3 µM, […]",-13.85%
Cc1cnn(CC(=O)N2CCC(c3ccn4nccc4n3)CC2)c1,Percent Effect,"30.3 µM, […]",-6.355%
CCN(C(=O)c1ccc(-n2ncc(C#N)c2N)cc1)C1CCCC1,Percent Effect,"30 µM, 30.03 µM",36.15%
C[C@@H]1CN(Cc2nc(Cc3ccccc3F)no2)C[C@H](C)O1,Percent Effect,"30.3 µM, […]",14.95%
CCc1nc(NC2CC(=O)N(CC3CCCCC3)C2)ncc1C (configuration not stated),Percent Effect,"30.3 µM, […]",15.64%
COc1ccccc1Nc1nc2c(C)nn(C)c2c(=O)n1C,Percent Effect,"30.3 µM, […]",-67.83%
Cc1cc(N2CCC(O)CC2)nc(C)n1,Percent Effect,"30.3 µM, […]",1.581%
Cc1nc(N)ncc1C(=O)N1CCCC(CCc2ccc(F)c(F)c2)C1 (configuration not stated),Percent Effect,"30.3 µM, […]",6.718%
COc1ccccc1N1CC(NC(=O)Cn2cc(C)nn2)CC1=O (configuration not stated),Percent Effect,"30.3 µM, […]",4.572%
Nc1nnc(CCNC(=O)c2cccc(C3CCCNC3)c2)s1 (configuration not stated),Percent Effect,"30.3 µM, […]",5.236%
CC(C)C(=O)N1CC[C@H]2N(C)CC[C@@]2(C(=O)Nc2ccccc2)CC1,Percent Effect,"30.3 µM, […]",56.37%
CS(=O)(=O)N1CCO[C@@H]2CN(C(=O)N3CCOCC3)CC[C@@H]2C1,Percent Effect,"30.3 µM, […]",41.23%
C/N=C1/c2cc3cc(OC)ccc3n2CCN1Cc1ccccc1.Cl,Percent Effect,"30.3 µM, […]",64.09%
CNS(=O)(=O)c1ccc(CNC(=O)N(C)CC(O)COC)cc1 (configuration not stated),Percent Effect,"30.3 µM, […]",11.97%
CCCN1CC[C@@H]2[C@@H](CO[C@H]2CNC(=O)c2nccn2C)C1.O=C(O)C(F)(F)F,Percent Effect,"30.3 µM, […]",42.84%
COc1ccc(N(c2ccccc2)c2ccc(C(=O)O)s2)cc1,Percent Effect,"30.3 µM, […]",6.692%
CCOc1ccc(C(=O)CCC(=O)N(C)Cc2noc(C)n2)cc1C,Percent Effect,"30.3 µM, […]",4.933%
Cc1nnc(CCNC2CCN(c3ncnc4c(C)csc34)CC2)s1,Percent Effect,"30 µM, 30.03 µM",49.19%
Cc1cc(C)c2ncc(C#N)c(NC3CCN(CC(N)=O)CC3)c2c1,Percent Effect,"30.3 µM, […]",5.1%
FC1(F)CCN(Cc2ccncc2)CC12CCN(c1cccnc1)C2.O=C(O)C(F)(F)F.O=C(O)C(F)(F)F.O=C(O)C(F)(F)F (configuration not stated),Percent Effect,"30.3 µM, […]",38.61%
CSCC[C@H](N)c1nnc(SCc2cc(C)ccc2C)o1.Cl,Percent Effect,"30.3 µM, […]",51.5%
CC(C)N1CCC(NC(=O)c2cn(-c3ccc(F)cc3)nn2)C1 (configuration not stated),Percent Effect,"30.3 µM, […]",-11.91%
CCSc1ccc(C(=O)N2CCCC2C(=O)N2CCOCC2)cn1 (configuration not stated),Percent Effect,"30.3 µM, […]",-29.5%
CCN(c1ccc(C(=O)NCCCN2CCOCC2)cc1)S(=O)(=O)CC,Percent Effect,"30 µM, 30.03 µM",0.6611%
COCCNc1nc(C2CCCC2)nc2c1CCNCC2,Percent Effect,"30 µM, 30.03 µM",63.78%
c1ccc(CN2CCC(CNc3ncnc4c3CCNCC4)CC2)cc1,Percent Effect,"30.3 µM, […]",-23.91%
CC(=O)c1ccc(C(=O)N2CCCCC2c2nc[nH]n2)cc1 (configuration not stated),Percent Effect,"30.3 µM, […]",66.49%
CCCn1nnnc1CN1Cc2ccccc2CC1c1nnc(C)o1 (configuration not stated),Percent Effect,"30.3 µM, […]",14.94%
Cc1cnn(CCNCC(O)c2cccc(Br)c2)c1 (configuration not stated),Percent Effect,"30.3 µM, […]",97.73%
CS(=O)(=O)N1CCO[C@@H]2CN(C(=O)N3CCCC3)CC[C@@H]2C1,Percent Effect,"30.3 µM, […]",57.39%
Cc1nn(CCC#N)c(C)c1[C@@H]1C=C[C@@H](NCc2cccc(Cl)c2)C1,Percent Effect,"30.3 µM, […]",-10.48%
COc1cccc(CN2C[C@@H]3COC[C@]3(CNC(=O)C3CC3)C2)c1.O=C(O)C(F)(F)F,Percent Effect,"30.3 µM, […]",43.72%
CSc1nc2cc(C)n(CC(=O)N3CCCC3)c2c(=O)n1CC(C)C,Percent Effect,"30.3 µM, […]",6.672%
Cc1cc(C)n(CC2CCCN2CC(=O)N(C)Cc2ccco2)n1 (configuration not stated),Percent Effect,"30.3 µM, […]",34.8%
O=C(Nc1nncs1)c1ccc(O)nc1,Percent Effect,"30.3 µM, […]",16.66%
CC(=O)N1C[C@H]2C3(CCN(S(C)(=O)=O)CC3)CC[C@@]2(C(=O)N(C)C)C1,Percent Effect,"30.3 µM, […]",-12.02%
Cc1ccc(S(=O)(=O)N2CCN(CCC(N)=O)CC2)s1,Percent Effect,"30.3 µM, […]",13.04%
CC(c1ccco1)N(C(=O)Cn1nc2n(c1=O)CCCCC2)C1CC1 (configuration not stated),Percent Effect,"30.3 µM, […]",-5.38%
COc1ccc(C)cc1NC(=O)Nc1cnc(N2CCOCC2)nc1,Percent Effect,"30.3 µM, […]",-26.13%
COc1ccc2nnc(C(=O)NC3CCCC3)nc2c1,Percent Effect,"30.3 µM, […]",8.289%
CCCS(=O)(=O)N1CCC2(CC1)CN(c1ccccn1)CCO2.O=C(O)C(F)(F)F,Percent Effect,"30 µM, 30.03 µM",10.12%
CS(=O)(=O)Cc1ccccc1NCc1cc(Cl)ccc1Cl,Percent Effect,"30.3 µM, […]",50.41%
CS(=O)(=O)Cc1ccc(Cl)cc1NCc1ccccc1F,Percent Effect,"30.3 µM, […]",17.75%
CS(=O)(=O)Cc1ccc(Cl)cc1NCc1cccc(F)c1F,Percent Effect,"30.3 µM, […]",15.72%
CC(O)CN1CCN(C(=O)c2ccc(N(C)C)nc2)CC1 (configuration not stated),Percent Effect,"30 µM, 30.03 µM",21.97%
Cn1ncc(C(=O)N2CCCC(n3cccn3)C2)c1C1CC1 (configuration not stated),Percent Effect,"30 µM, 30.03 µM",-6.982%
CCN(C(=O)Nc1cccnc1OC)C1CC1,Percent Effect,"30 µM, 30.03 µM",22.39%
COc1ncccc1NC(=O)N(Cc1ccc(C)o1)C1CC1,Percent Effect,"30 µM, 30.03 µM",53.3%
COc1ncccc1NC(=O)N(Cc1ccco1)C1CC1,Percent Effect,30 µM,6.992%
O=C1CCc2cc(OCCN3CCc4cncnc4C3)ccc2N1,Percent Effect,"30.3 µM, […]",41.19%
